The structures appear in SMILES notation. Inconclusive results are not listed. Activity calls are given as the source filed them. The calls were made as follows: active = hit-call score of the fitted dose curve at least 0.9, where 1 is the maximum; inconclusive = response in the unintended direction; inactive = score below 0.9.

For eight compounds, outcome and AC50 results are on record in PubChem BioAssay (EPA / NIEHS).

The target in test [1] is human Thyroid hormone Receptor alpha (TRa), THRA (gene 7067) (UniProt P10827). Put plainly: ATG_hTRa_XSP1: Attagene TRANS-FACTORIAL Multi-Species (XSP1) HepG2 Assay for human Thyroid hormone Receptor alpha (TRa) (AID 2283805). A digest of the protocol: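 HepG2 cells transiently transfected with GAL4-UAS reporter units expressing chimeric NR-Gal4 proteins, dosed 24 hours with 3 nM 6-alpha-fluorotestosterone present. Reporter mRNA measured by RT-PCR and capillary electrophoresis; gain of signal fitted versus DMSO.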

In test [2] the target is zebrafish Thyroid Hormone Receptor alpha (TRa), thraa (gene 30670) (UniProt Q98867). Put plainly: ATG_zfTRa_XSP1: Attagene TRANS-FACTORIAL Multi-Species (XSP1) HepG2 Assay for zebrafish Thyroid Hormone Receptor alpha (TRa) (AID 2283807). The gist of the method: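 HepG2 cells transiently transfected with GAL4-UAS reporter units including a zebrafish TRa–Gal4 chimera, dosed 24 h with 3 nM 6-alpha-fluorotestosterone present. Reporter mRNA quantified by RT-PCR and capillary electrophoresis; gain versus DMSO.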

In test [3] the target is human Thyroid hormone Receptor beta (TRb), THRB (gene 7068) (UniProt P10828). Put plainly: ATG_hTRb_XSP1: Attagene TRANS-FACTORIAL Multi-Species (XSP1) HepG2 Assay for human Thyroid hormone Receptor beta (TRb) (AID 2283808). A digest of the protocol:
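HepG2 cells transiently transfected with reporter units driving GAL4-UAS reporters for chimeric NR-Gal4 proteins; 24 h chemical exposure with 3 nM 6-alpha-fluorotestosterone present. Reporter mRNA quantified by RT-PCR and capillary electrophoresis, gain of signal versus DMSO.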

In test [4] the target is zebrafish Thyroid Hormone Receptor beta (TRb), thrb (gene 30607) (UniProt Q9PVE4). Put plainly: ATG_zfTRb_XSP1: Attagene TRANS-FACTORIAL Multi-Species (XSP1) HepG2 Assay for zebrafish Thyroid Hormone Receptor beta (TRb) (AID 2283809). The gist of the method: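 HepG2 cells transiently transfected with multiplexed GAL4-UAS reporter units expressing chimeric zebrafish TRb–Gal4. Dosed 24 h with 3 nM 6-alpha-fluorotestosterone present; reporter mRNA measured by RT-PCR, HpaI digestion and capillary electrophoresis; gain of signal versus DMSO.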

The nature of test [5]: ATG_M_06_XSP2: Attagene TRANS-FACTORIAL Multi-Species (XSP2) HepG2 Assay for M06 Transcription Factor (Internal Marker) (AID 2283811).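 Also: hits are increases in signal above the DMSO baseline.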 A digest of the protocol:
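HepG2 cells transiently transfected with GAL4-UAS multi-reporter constructs, dosed 24 h with 3 nM 6-alpha-fluorotestosterone plus 1.5 nM norgestrel present to stimulate androgen receptor. Reporter mRNA quantified by RT-PCR, 6-FAM labelling, HpaI digestion and capillary electrophoresis; gain-of-signal fitted versus DMSO baseline.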

For test [6], the system named is turtle Estrogen Receptor (ERa), gene 101933533. Put plainly: ATG_trERa_XSP2: Attagene TRANS-FACTORIAL Multi-Species (XSP2) HepG2 Assay for turtle Estrogen Receptor (ERa) (AID 2283812).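 Also: human HepG2 liver cells transiently expressing turtle ERa-Gal4 chimeric receptor; actives raise reporter signal above DMSO so AC50 reflects agonist activity.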 The gist of the method: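 HepG2 cells transiently transfected with GAL4-UAS reporter units expressing turtle ERa-Gal4 chimera. Reporter mRNA measured after 24 h dosing by RT-PCR, fluorescent labelling and capillary electrophoresis; gain of signal fitted versus DMSO.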

Test [7] concerns the target Estrogen receptor beta (Homo sapiens) (UniProt Q92731). Put plainly: ATG_hERb_XSP2: Attagene TRANS-FACTORIAL Multi-Species (XSP2) HepG2 Assay for human Estrogen Receptor (ERb) (AID 2283813).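 Also: actives raise reporter mRNA above DMSO so AC50 reflects agonist induction.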 The gist of the method: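 HepG2 cells transiently transfected with GAL4-UAS reporter units and chimeric human ERb-Gal4, 24 h exposure. Reporter mRNA quantified by RT-PCR with FAM labelling, HpaI digestion and capillary electrophoresis; gain of signal versus DMSO.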

Test [8] addresses GAL4 Transcription Factor (Internal Marker), GAL4 (gene 855828) (UniProt P04386). Put plainly: ATG_GAL4_XSP2: Attagene TRANS-FACTORIAL Multi-Species (XSP2) HepG2 Assay for GAL4 Transcription Factor (Internal Marker) (AID 2283814).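 Also: GAL4 reporter mRNA background control in MRTU transfected cells not a receptor target.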 A digest of the protocol: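 HepG2 cells transiently transfected with GAL4-UAS reporter units, stimulated with 3 nM 6-alpha-fluorotestosterone plus 1.5 nM norgestrel, dosed 24 h. Reporter mRNA by RT-PCR/capillary electrophoresis; gain-of-signal fit versus DMSO, background control.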

The target of test [9] is chicken Estrogen Receptor (ERa), ESR1 (gene 396099) (UniProt P06212). Put plainly: ATG_chERa_XSP2: Attagene TRANS-FACTORIAL Multi-Species (XSP2) HepG2 Assay for chicken Estrogen Receptor (ERa) (AID 2283817).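 Also: actives raise reporter signal above DMSO so AC50 reflects ER activation.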 A digest of the protocol:
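HepG2 cells transiently transfected with multiplexed GAL4-UAS reporter units expressing chimeric chicken ERa-Gal4; 24 h compound exposure. Reporter mRNA measured by RT-PCR with 6-FAM labelling, HpaI digestion and capillary electrophoresis; gain-of-signal fitted versus DMSO.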

Test [10] relates to zebrafish Estrogen Receptor (ER2a), gene 317734. Put plainly: ATG_zfER2a_XSP2: Attagene TRANS-FACTORIAL Multi-Species (XSP2) HepG2 Assay for zebrafish Estrogen Receptor (ER2a) (AID 2283818).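 Also: hits raise reporter mRNA so AC50 reflects activation of zebrafish ER2a.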 The gist of the method:
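HepG2 cells transiently transfected with GAL4-UAS reporter units and chimeric zebrafish ER2a-Gal4, exposed 24 h; medium contains 3 nM 6-alpha-fluorotestosterone and 1.5 nM norgestrel. Reporter mRNA quantified by RT-PCR, HpaI digestion, capillary electrophoresis; gain versus DMSO.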

The test system of test [11] is chicken Androgen Receptor (AR), gene 422165. Put plainly: ATG_chAR_XSP2: Attagene TRANS-FACTORIAL Multi-Species (XSP2) HepG2 Assay for chicken Androgen Receptor (AR) (AID 2283819).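 Also: hits raise reporter mRNA above DMSO so potency is for activation.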 A digest of the protocol:
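HepG2 cells transiently transfected with chicken AR–GAL4 chimeric reporter constructs, stimulated with 3 nM 6-alpha-fluorotestosterone plus 1.5 nM norgestrel, dosed 24 h. Reporter mRNA quantified by RT-PCR and capillary electrophoresis; gain of signal fitted versus DMSO.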

The test system of test [12] is frog Estrogen Receptor (ER), gene 398734. Put plainly: ATG_frER1_XSP2: Attagene TRANS-FACTORIAL Multi-Species (XSP2) HepG2 Assay for frog Estrogen Receptor (ER) (AID 2283821).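 Also: hits raise reporter mRNA above DMSO baseline so potency means agonist or activator.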 The gist of the method: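 HepG2, transient MRTU transfection, chimeric NR-GAL4/UAS reporters; 24 h compound exposure, 24-well. Readout: reporter mRNA via RT-PCR + capillary electrophoresis, fluorescence. Positive fit vs DMSO baseline.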

Test [13] has as its system zebrafish Estrogen Receptor (ER2b), gene 317733. Put plainly: ATG_zfER2b_XSP2: Attagene TRANS-FACTORIAL Multi-Species (XSP2) HepG2 Assay for zebrafish Estrogen Receptor (ER2b) (AID 2283823).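 Also: fitted upward as reporter gain over DMSO so potency reflects activation.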 The gist of the method:
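Transcriptional induction measured as reporter mRNA (RT-PCR, fluorescent capillary electrophoresis) in transiently transfected HepG2 cells after 24 h dosing; DMSO served as negative control and baseline.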

Test [14] can be described thus: ATG_M_32_XSP2: Attagene TRANS-FACTORIAL Multi-Species (XSP2) HepG2 Assay for M19 Transcription Factor (Internal Marker) (AID 2283826). The gist of the method:
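An internal background marker among multiplexed transfected reporters in HepG2 liver cells was measured 24 h after dosing. Androgen receptor stimulation came from 3 nM 6-alpha-fluorotestosterone and 1.5 nM norgestrel.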

The target of test [15] is frog Thyroid hormone Receptor alpha (TRa), thra-a (gene 397942) (UniProt P15204). Put plainly: ATG_frTRa_XSP1: Attagene TRANS-FACTORIAL Multi-Species (XSP1) HepG2 Assay for frog Thyroid hormone Receptor alpha (TRa) (AID 2283804). The gist of the method:
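HepG2 cells transiently transfected with frog TRa-GAL4 chimeric reporter units, dosed 24 hr with 3 nM 6-alpha-fluorotestosterone present; reporter mRNA quantified by RT-PCR, fluorescent labelling and capillary electrophoresis, gain of signal versus DMSO.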

Test [16] has as its system turtle Thyroid Hormone Receptor, alpha (TRa), gene 101949057. Put plainly: ATG_trTRa_XSP1: Attagene TRANS-FACTORIAL Multi-Species (XSP1) HepG2 Assay for turtle Thyroid Hormone Receptor, alpha (TRa) (AID 2283806). The gist of the method:
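HepG2 cells transiently transfected with GAL4-UAS reporter units and chimeric receptor-Gal4 constructs, with 3 nM 6-alpha-fluorotestosterone present. Reporter mRNA was quantified 24 h after dosing by RT-PCR, 6-FAM labelling and capillary electrophoresis; gain of signal versus DMSO.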

Test [17] concerns frog Androgen Receptor (AR), gene 399456. Put plainly: ATG_frAR_XSP2: Attagene TRANS-FACTORIAL Multi-Species (XSP2) HepG2 Assay for frog Androgen Receptor (AR) (AID 2283824).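 Also: actives raise reporter signal above DMSO so AC50 reflects agonist-like induction.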 The gist of the method:
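HepG2 cells transiently transfected with GAL4-UAS reporter units and frog (Xenopus laevis) AR-Gal4 chimera; reporter mRNA measured 24 h after dosing by RT-PCR and capillary electrophoresis. Gain of signal fitted relative to DMSO baseline.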

Test [18] has as its system zebrafish Androgen Receptor (AR), gene 100005148. Put plainly: ATG_zfAR_XSP2: Attagene TRANS-FACTORIAL Multi-Species (XSP2) HepG2 Assay for zebrafish Androgen Receptor (AR) (AID 2283825).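 Also: hits raise reporter mRNA above DMSO so AC50 reflects agonist-type gain.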 A digest of the protocol:
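Zebrafish AR–GAL4 chimera transiently expressed with GAL4-UAS reporter in HepG2 cells, co-stimulated with 3 nM 6-alpha-fluorotestosterone and 1.5 nM norgestrel; 24 h dosing, reporter mRNA read by RT-PCR/capillary electrophoresis versus DMSO.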

A short description of test [19]: ATG_M_19_XSP2: Attagene TRANS-FACTORIAL Multi-Species (XSP2) HepG2 Assay for M32 Transcription Factor (Internal Marker) (AID 2283822). A digest of the protocol:
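Internal background marker in a multi-species nuclear receptor TRANS panel: transfected HepG2 cells exposed 24 h, with 3 nM 6-alpha-fluorotestosterone and 1.5 nM norgestrel present. Readout is RT-PCR of reporter transcripts resolved by capillary electrophoresis, gain-of-signal versus DMSO.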

Chain of zebrafish Thyroid Hormone Receptor alpha (TRa), thraa (gene 30670) (Q98867 whole entry, looked up, the tested form may be a part): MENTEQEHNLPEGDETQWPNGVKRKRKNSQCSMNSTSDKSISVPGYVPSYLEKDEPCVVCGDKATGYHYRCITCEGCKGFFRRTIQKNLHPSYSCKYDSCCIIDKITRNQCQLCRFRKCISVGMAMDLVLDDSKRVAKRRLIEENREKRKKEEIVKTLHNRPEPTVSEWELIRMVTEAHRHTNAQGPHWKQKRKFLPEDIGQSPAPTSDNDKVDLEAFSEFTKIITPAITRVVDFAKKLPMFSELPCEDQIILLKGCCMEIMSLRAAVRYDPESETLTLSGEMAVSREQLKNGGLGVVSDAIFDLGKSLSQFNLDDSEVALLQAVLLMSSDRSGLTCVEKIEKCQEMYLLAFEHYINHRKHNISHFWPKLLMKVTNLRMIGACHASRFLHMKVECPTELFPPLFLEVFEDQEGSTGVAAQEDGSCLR
Chain of human Thyroid hormone Receptor alpha (TRa), THRA (gene 7067) (P10827 whole entry, looked up, the tested form may be a part): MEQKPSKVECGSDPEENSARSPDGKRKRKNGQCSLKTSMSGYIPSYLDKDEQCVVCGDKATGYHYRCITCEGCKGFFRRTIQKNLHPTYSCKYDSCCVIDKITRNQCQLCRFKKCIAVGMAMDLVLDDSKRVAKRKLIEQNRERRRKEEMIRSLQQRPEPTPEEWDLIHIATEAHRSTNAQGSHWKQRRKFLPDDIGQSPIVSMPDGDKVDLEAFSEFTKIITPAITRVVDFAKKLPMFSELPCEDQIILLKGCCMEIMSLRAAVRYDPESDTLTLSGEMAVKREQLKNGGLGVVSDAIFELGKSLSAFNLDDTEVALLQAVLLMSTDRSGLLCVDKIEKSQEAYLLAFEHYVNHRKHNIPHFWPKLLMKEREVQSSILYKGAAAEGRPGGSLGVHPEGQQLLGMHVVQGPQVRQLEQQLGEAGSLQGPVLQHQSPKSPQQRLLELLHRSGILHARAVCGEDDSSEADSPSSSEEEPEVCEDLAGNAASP
Chain of zebrafish Thyroid Hormone Receptor beta (TRb), thrb (gene 30607) (Q9PVE4 whole entry, looked up, the tested form may be a part): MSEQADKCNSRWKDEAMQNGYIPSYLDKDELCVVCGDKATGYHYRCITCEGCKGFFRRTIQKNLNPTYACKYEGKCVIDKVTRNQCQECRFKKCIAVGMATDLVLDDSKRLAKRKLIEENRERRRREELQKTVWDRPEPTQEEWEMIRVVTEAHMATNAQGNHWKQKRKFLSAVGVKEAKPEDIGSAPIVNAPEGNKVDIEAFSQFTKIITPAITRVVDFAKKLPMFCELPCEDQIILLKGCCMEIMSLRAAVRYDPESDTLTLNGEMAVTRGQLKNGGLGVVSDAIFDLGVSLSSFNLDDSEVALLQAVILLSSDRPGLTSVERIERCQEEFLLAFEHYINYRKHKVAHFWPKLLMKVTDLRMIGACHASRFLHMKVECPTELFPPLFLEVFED
Chain of human Thyroid hormone Receptor beta (TRb), THRB (gene 7068) (P10828 whole entry, looked up, the tested form may be a part): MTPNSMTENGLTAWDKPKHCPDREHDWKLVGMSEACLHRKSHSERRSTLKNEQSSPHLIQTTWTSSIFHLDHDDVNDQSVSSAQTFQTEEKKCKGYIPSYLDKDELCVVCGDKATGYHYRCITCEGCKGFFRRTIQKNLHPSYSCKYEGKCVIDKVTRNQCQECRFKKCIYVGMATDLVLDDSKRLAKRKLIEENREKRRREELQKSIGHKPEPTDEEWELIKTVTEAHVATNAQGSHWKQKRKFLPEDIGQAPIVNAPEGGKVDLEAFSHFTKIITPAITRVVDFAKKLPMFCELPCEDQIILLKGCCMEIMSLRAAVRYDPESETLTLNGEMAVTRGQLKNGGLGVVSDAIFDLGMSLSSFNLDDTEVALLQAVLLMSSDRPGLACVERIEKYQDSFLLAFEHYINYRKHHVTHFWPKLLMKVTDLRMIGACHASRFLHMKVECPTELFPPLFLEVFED
Chain of GAL4 Transcription Factor (Internal Marker), GAL4 (gene 855828) (P04386 whole entry, looked up, the tested form may be a part): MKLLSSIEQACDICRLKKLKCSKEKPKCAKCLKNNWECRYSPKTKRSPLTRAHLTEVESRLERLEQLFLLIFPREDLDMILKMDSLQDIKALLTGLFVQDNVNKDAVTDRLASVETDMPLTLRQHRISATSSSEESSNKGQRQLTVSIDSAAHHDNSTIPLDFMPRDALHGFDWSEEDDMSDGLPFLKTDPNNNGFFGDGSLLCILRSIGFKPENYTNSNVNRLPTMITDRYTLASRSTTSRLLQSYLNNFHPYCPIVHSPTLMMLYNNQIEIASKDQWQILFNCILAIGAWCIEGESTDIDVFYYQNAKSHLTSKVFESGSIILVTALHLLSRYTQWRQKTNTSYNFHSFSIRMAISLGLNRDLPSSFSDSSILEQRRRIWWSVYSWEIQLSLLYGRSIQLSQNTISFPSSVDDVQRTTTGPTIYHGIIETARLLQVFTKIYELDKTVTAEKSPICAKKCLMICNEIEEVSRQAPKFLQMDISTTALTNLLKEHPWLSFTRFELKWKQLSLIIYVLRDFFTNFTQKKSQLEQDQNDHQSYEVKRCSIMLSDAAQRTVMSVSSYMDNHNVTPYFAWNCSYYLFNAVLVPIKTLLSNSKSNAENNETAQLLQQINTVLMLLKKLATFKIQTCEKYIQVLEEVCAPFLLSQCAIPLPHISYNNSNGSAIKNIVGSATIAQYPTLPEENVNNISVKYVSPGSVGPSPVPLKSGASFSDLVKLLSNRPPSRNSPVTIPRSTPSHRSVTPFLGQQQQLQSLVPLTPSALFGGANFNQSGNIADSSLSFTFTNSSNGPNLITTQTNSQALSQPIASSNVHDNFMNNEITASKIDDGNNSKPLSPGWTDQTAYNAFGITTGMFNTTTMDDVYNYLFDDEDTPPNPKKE
Chain of chicken Estrogen Receptor (ERa), ESR1 (gene 396099) (P06212 whole entry, looked up, the tested form may be a part): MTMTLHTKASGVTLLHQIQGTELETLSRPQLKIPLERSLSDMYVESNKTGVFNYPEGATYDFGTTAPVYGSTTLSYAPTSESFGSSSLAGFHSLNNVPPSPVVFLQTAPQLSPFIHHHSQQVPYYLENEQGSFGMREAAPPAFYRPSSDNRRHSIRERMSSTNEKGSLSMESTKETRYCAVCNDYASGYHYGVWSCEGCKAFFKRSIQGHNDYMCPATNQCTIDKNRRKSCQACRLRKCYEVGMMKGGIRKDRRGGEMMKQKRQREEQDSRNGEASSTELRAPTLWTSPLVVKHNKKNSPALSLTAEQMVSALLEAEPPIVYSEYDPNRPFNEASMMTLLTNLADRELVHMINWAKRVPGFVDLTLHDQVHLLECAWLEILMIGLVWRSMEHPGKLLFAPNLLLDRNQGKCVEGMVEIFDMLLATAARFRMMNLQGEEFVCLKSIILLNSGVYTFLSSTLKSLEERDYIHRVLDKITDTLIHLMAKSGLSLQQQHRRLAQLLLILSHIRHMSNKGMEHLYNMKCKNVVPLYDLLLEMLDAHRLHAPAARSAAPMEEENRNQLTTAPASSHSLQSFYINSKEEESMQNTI
Chain of frog Thyroid hormone Receptor alpha (TRa), thra-a (gene 397942) (P15204 whole entry, looked up, the tested form may be a part): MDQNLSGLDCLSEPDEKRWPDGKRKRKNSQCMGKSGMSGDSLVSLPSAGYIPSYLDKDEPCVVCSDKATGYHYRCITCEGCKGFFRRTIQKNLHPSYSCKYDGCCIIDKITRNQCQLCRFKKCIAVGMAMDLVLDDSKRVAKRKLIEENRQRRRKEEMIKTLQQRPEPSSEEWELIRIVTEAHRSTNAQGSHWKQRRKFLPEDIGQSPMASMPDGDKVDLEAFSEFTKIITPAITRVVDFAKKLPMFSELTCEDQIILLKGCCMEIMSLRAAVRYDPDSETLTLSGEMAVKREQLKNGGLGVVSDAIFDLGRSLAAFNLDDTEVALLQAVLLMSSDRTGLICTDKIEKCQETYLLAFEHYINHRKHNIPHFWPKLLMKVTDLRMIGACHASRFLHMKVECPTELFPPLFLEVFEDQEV
Chain of Estrogen receptor beta (Homo sapiens) (Q92731 whole entry, looked up, the tested form may be a part): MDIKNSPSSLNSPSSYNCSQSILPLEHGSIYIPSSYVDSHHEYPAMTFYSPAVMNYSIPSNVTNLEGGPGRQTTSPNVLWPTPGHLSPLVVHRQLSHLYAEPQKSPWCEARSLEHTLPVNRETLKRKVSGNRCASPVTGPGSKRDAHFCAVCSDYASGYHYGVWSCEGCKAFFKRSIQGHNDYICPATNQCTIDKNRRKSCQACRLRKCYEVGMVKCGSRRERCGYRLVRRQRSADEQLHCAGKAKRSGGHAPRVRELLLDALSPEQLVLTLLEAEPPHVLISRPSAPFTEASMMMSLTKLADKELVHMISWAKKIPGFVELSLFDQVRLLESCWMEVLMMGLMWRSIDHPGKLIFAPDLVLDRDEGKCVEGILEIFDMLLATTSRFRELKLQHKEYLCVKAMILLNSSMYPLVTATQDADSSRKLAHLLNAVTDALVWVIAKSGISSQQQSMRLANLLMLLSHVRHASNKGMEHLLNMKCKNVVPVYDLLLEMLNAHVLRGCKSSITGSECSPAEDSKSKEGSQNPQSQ

In the case of `COc1ccc(C(c2ccc(OC)cc2)C(Cl)(Cl)Cl)cc1`, the result in test [1], in test [2], in test [3], in test [4], in [5] and in test [7] was inactive. Further, the compound was classed as inactive in [8], in test [10], in [11] and in test [14]. Moreover, the AC50 – broadly, the concentration giving half of the maximal activity seen – in test [6] is 8.99 µM (active); in test [9], 7.74 µM (active); in [12] it was 8.82 µM (active); in [13] it was 8.65 µM (active).

Regarding `CCCN(CCC)c1c([N+](=O)[O-])cc(S(N)(=O)=O)cc1[N+](=O)[O-]`, the AC50 in [15] was 8.93 µM (active); in [1] it was 8.28 µM (active); in test [16], 8.29 µM (active); in [3], 9.26 µM (active); in test [4], 9.16 µM (active); in test [13], 40.4 µM (active). The call in test [2], in test [5], in test [6], in test [7], in test [9] and in test [10] was inactive. Further, in test [12], the outcome was inactive.

Consider `CC(C)Oc1cc(-n2nc(C(C)(C)C)oc2=O)c(Cl)cc1Cl`, for which the AC50 in [15] was 61.6 µM (active); in [6], 100 µM (active); in [7], 29.3 µM (active); in test [9], 100 µM (active); in test [10] it was 63.5 µM (active); in [13] it was 59.1 µM (active). The compound was classed as inactive in test [16], in test [2], in [4], in test [5], in [8] and in test [11]. Moreover, the result in test [12] and in test [17] was inactive.

On to `CO/C=C(/C(=O)OC)c1ccccc1Oc1cc(Oc2ccccc2C#N)ncn1`, for which the compound was classed as inactive in test [15], in test [1], in test [16], in [2], in [3] and in test [4]. The compound was called inactive in test [5], in test [6], in test [13] and in [18].

Take `OC(c1ccc(Cl)cc1)(c1cncnc1)c1ccccc1Cl` (stereo unspecified): the result in test [2], in [5], in test [8], in [12] and in test [14] was inactive. Moreover, the AC50 in test [6] was 1.49 µM (active); in test [7], 25.4 µM (active); in test [9], 1.8 µM (active); in test [10], 26.5 µM (active); in test [13] it was 7.41 µM (active).

As for `CCCCOC(=O)c1ccccc1C(=O)OCCCC`, the result in test [16], in [2], in test [3], in test [4], in test [7] and in [8] was inactive. In addition, the call in [10], in test [11], in test [19] and in test [14] was inactive. The AC50 was 42.3 µM (active) in test [6], 23 µM (active) in [9], 29 µM (active) in [12] and 79.3 µM (active) in [13].

As to `CCOP(=S)(OCC)SCn1c(=O)oc2cc(Cl)ccc21`, the outcome in [3], in test [5], in test [6], in test [7], in [8] and in test [9] was inactive. The result in test [10], in test [11] and in test [12] was inactive. The AC50 was 49.8 µM (active) in test [4] and 31.8 µM (active) in test [13].

Take `COC(=O)N(OC)c1ccccc1COc1ccn(-c2ccc(Cl)cc2)n1`: the compound was called inactive in [15], in test [16], in [2], in test [4], in test [5] and in [6]. The result in test [7], in test [8], in [9], in test [10], in test [12] and in [13] was inactive. Besides, the outcome in [14] was inactive. In addition, the AC50 is 1.51 µM (active) in test [1] and 3.33 µM (active) in test [3].
